Screens deposited in PubChem BioAssay by Sanford-Burnham Center for Chemical Genomics.
Compounds with a hit are over-represented: about 2.6% of the library has one in this group of screens.
MLLE-PAM2 inh: inhibitors of microRNA-mediated deadenylation, human PABP1 MLLE binding. 360,000 tested, 0.36% active. P11940. GST-MLLE / FITC-PAM2 fluorescence polarization. inhibition, % at 20 µM; in the data active means inhibition above about 35%, passing the limit was not always enough
CRFBP-R2 block: CRF-BP/CRF-R2 complex antagonism; inhibition, % at 11.8 µM; 350,000 tested, 0.59% active; HEK293 CRF-R2/CRF-BP, CRF-induced calcium fluorescence;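 active means inhibition of the ligand-induced calcium signal above about 50% at the single tested concentration, limit read from the data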
eIF4H FP inh: inhibitors of RNA binding by human eIF4H; Q15056; eIF4H fluorescence polarization binding assay; inhibition, % at 35 µM; 290,000 tested, 0.94% active;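 further: calls also rest on retests at 20 µM and on dose response follow-up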
PHOSPHO1 inh: inhibitors of human PHOSPHO1 phosphatase; recombinant PHOSPHO1, absorbance phosphatase assay; 290,000 tested, 1.1% active; inhibition, % at 13.3 µM; Q8TCT1; AID 1565; in the data active means inhibition above about 60%
Target sequence (Q8TCT1 whole entry, looked up): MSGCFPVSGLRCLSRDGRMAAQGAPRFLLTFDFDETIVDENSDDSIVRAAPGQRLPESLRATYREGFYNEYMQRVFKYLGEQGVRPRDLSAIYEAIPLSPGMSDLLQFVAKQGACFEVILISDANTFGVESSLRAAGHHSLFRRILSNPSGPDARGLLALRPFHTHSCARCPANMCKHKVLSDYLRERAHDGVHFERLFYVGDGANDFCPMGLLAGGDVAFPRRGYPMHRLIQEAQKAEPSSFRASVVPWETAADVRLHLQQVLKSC
PABP polyA inh: blocks human PABP binding to poly(A) RNA. P11940. fluorescence polarization. inhibition, % at 35 µM. 290,000 tested, 1% active. AID 2014;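 further: calls also rest on retests at 20 µM and on dose response follow-up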
Of the large screens only hits and unclear results are named; the others gave an inactive call. Unless noted, how the calls were made is not given here.

Cc1ccccc1S(=O)(=O)N1CCN(c2ccc3c(c2)C2CC3CCN2C(=O)OCc2ccccc2)CC1 (stereo not drawn)	none (no result: CRFBP-R2 block, eIF4H FP inh, PHOSPHO1 inh, PABP polyA inh)
Clc1ccc(C[n+]2cc(-c3ccccc3)n3c2CCCCC3)c(Cl)c1	PHOSPHO1 inh 60
Cc1ccc(C)c(C(=O)CSc2n[nH]c(-c3ccncc3)n2)c1	PHOSPHO1 inh 64
CN1C(=O)c2cccc(NCCCCCCN3C(=O)c4ccccc4C3=O)c2C1=O	none
COc1ccc(N2CCN(S(=O)(=O)CCNC(=O)c3ccc(Br)o3)CC2)cc1	PHOSPHO1 inh 65
Cc1cccc(N2CCN(C(=O)COc3ccc4c(C)cc(=O)oc4c3C)CC2)c1C	none (no result: eIF4H FP inh, PABP polyA inh)
CC(=O)Nc1ccc(C(=O)CSc2nnc(-c3ccc(O)cc3)n2CC2CCCO2)cc1 (stereo not drawn)	PHOSPHO1 inh 65.3
Cc1cccc(C)c1NC(=O)CN1C(=O)S/C(=C\c2cccn2C)C1=O	none
N#CCCN(C(=S)NC(=O)c1ccco1)c1ccccc1F	MLLE-PAM2 inh 47
CC(=O)Nc1cccc(Oc2ncnc3scc(-c4ccc(C(C)C)cc4)c23)c1	none
CCC(=O)Nc1ccc(NC(=O)CSc2nnc(-c3ccc(O)cc3)n2CC2CCCO2)cc1 (stereo not drawn)	none
O=C(NC(=S)Nc1ccccc1O)c1ccccc1Cl	MLLE-PAM2 inh 43.9
Nc1ccc2c(c1)C(=O)C(=O)c1ccccc1-2	PHOSPHO1 inh 62.5
Cc1ccc(N2C(=O)[C@@H]3[C@H](C2=O)C2c4ccccc4C=CN2[C@@H]3C(=O)c2ccco2)c(C)c1 (stereo partly drawn)	none
Cc1occc1C(=O)NNC(=S)Nc1cccc([N+](=O)[O-])c1	PHOSPHO1 inh 88
COc1ccc(NC(=O)CCS(=O)(=O)c2ccc(Cl)cc2)cc1	none
O=c1[nH]c(CSc2nnnn2-c2ccc(Cl)cc2)nc2ccccc12	none
Cc1onc(-c2c(F)cccc2Cl)c1C(=O)NC(=S)Nc1c(C)n(C)n(-c2ccccc2)c1=O	MLLE-PAM2 inh 45.1
CCOc1cccc(CNCc2ccncc2)c1	PHOSPHO1 inh 61.5
Cc1ccc(NC2=CC(=O)C(=O)c3ccccc32)cc1	none
C[C@@H]1CN([C@H](C)CO)S(=O)(=O)c2ccc(C#Cc3ccccc3F)cc2O[C@H]1CN(C)C(=O)c1ccc2c(c1)OCO2	none (no result: eIF4H FP inh, PHOSPHO1 inh, PABP polyA inh)
Cn1c(=O)cc(OCCCC(=O)NCCN2CCN(c3ccccc3F)CC2)c2ccccc21	CRFBP-R2 block 82
CCN(CC)C(=O)c1cccc(-c2csc(C(O)c3ccc(F)c(F)c3)n2)c1 (stereo not drawn)	none (no result: CRFBP-R2 block, eIF4H FP inh, PHOSPHO1 inh, PABP polyA inh)
CCn1c(SCC(=O)N/N=C/c2c[nH]c3ccccc23)nnc1-c1ccc(C)cc1	none
CC(C)c1ccc(C(C)NCCS(=O)(=O)c2ccc(Cl)cc2)cc1 (stereo not drawn)	PHOSPHO1 inh 73
CC(C)Nc1nc(NC(C)C)nc(N(C)n2cnnc2)n1	PHOSPHO1 inh 94.1
CCN(CC)CCNC(=O)C(Cl)=C1C(Cl)=C(Cl)C(Cl)=C1Cl	none (no result: eIF4H FP inh, PHOSPHO1 inh, PABP polyA inh)
Cn1c(=O)c(NCCc2ccccc2)c2c3c(cccc31)C(=O)c1ccccc1-2	eIF4H FP inh 128, PABP polyA inh 120
O=C(CSc1ccc2nnc(-c3cccnc3)n2n1)Nc1ccc(F)cc1	none
N=C1/C(=C/c2ccco2)C(=O)N=C2SC(CC(=O)N3CCCC3)=NN12	eIF4H FP inh 78.6, PABP polyA inh 48.2
COc1ccc(-c2ccc(C3C(C#N)=C(N)Oc4n[nH]c(C)c43)o2)cc1 (stereo not drawn)	eIF4H FP inh inconclusive, PABP polyA inh 84
COc1ccc(C(=O)NC(=S)N2CCCC2)cc1	none
O=C(Nc1ccc2c(c1)OCO2)c1cc(C2CCCCN2S(=O)(=O)Cc2ccccc2)on1 (stereo not drawn)	none (no result: CRFBP-R2 block, eIF4H FP inh, PHOSPHO1 inh, PABP polyA inh)
N#Cc1c(N)n(-c2cccc(C(=O)O)c2)c2nc3ccccc3nc12	CRFBP-R2 block 57, eIF4H FP inh inconclusive, PABP polyA inh inconclusive
COCCN=c1scc(-c2ccc3c(c2)NC(=O)CO3)n1/N=C(\C)c1ccc(O)cc1	PABP polyA inh 43
CC(=O)N(C)c1ccc(N=NC2C(=O)N(C(N)=S)N=C2C)cc1 (stereo not drawn)	CRFBP-R2 block 51
Cc1ccc(C(=O)ONc2ccc(N=O)cc2)cc1	none
O=S(=O)(/N=C(/Sc1ccccc1)c1ccccc1)c1ccccc1	MLLE-PAM2 inh 38, PHOSPHO1 inh 100
COC(=O)c1ccc(NC(=O)COc2ccc([N+](=O)[O-])cc2)cc1	none
